# Assay outcomes: PubChem BioAssay, National Center for Advancing Translational Sciences (NCATS)
# Sampled rows, rich in hits. Any-hit rate of the full collection: about 19%.
# TDP1 cell CPT: growth inhibition of DT40 Tdp1-/-;hTDP1 cells with camptothecin (screen for TDP1 inhibitors) | AID 686979 | 420,000 tested, 12% active | Potency, µM (highest dose often 46.2 µM), for the others: top-dose activity change, negative = growth inhibition, hits mostly inhibitors | chicken DT40 Tdp1-/-;hTDP1 cells + 20 nM CPT, ATP luminescence, 48 h; further: nearly all actives have a fitted effect of over 55% in size
#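 Cell growth measured by CellTiter-Glo luminescence after a minimum 48 h, 37 C compound exposure with 20 nM CPT in Tdp1-knockout DT40 cells stably expressing hTDP1, seeded 400/well; qHTS titration format.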
# HT1080 IDH1KD tx: HT-1080 IDH1 knockdown cell toxicity (counter line) | Potency, µM (titrated, usually from 46.1 µM), without a hit: at the highest dose activity, negative = toxicity, hits mostly cytotoxic | 360,000 tested, 2% active | HT-1080 IDH1 knockdown viability, ATP luminescence, 48 h;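 further: 0% = DMSO wells and -100% = cell-free medium wells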
#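 Viability of IDH1-knockdown HT-1080 fibrosarcoma cells was assessed by CellTiter-Glo after 48 h at 37 °C with titrated compound; concentration-effect curves were classified by fit quality and response size.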
# KB-3-1 tox: kills parental KB-3-1 adenocarcinoma cells; KB-3-1 viability, CellTiter-Glo ATP luminescence, 72 h; 400,000 tested, 1.4% active; Potency, µM (doses to about 46.1 µM), actives largely listed as cytotoxic; AID 1347075; further: nearly all actives have a fitted effect of over 60% in size
#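 Using CellTiter-Glo luminescence, growth of non-resistant KB-3-1 adenocarcinoma cells is assessed 72 h after pin-tool compound addition at 37 °C. Normalized responses across the concentration series yield fitted curves.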
# TDP1 cell noCPT: qHTS for Inhibitors of human tyrosyl-DNA phosphodiesterase 1 (TDP1): qHTS in cells in absence of CPT; AID 686978, 2013; DT40 Tdp1-/- hTDP1 cells, no CPT, ATP luminescence, 48 h; Potency, µM (titrated, usually from 46.2 µM), for inactives: top-dose activity change, negative = growth inhibition, usual class: inhibitors; 420,000 tested, 15% active; further: nearly all actives have a fitted effect of over 55% in size
#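 DT40 Tdp1-/-;hTDP1 cells, no CPT (DMSO vehicle only), 400 cells/well; compounds pin-transferred; ≥48 hr, 37 °C; CellTiter-Glo 30 min RT dark, luminescence read.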
# KB-V1 MDR tox: kills drug-selected multidrug resistant KB-V1 cells. KB-V1 MDR cells viability, CellTiter-Glo, 72 h. Potency, µM (doses to about 46.1 µM), hits mostly cytotoxic. 400,000 tested, 3.4% active. AID 1347076; further: nearly all actives have a fitted effect of over 60% in size
#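 Compound-treated KB-V1 multidrug-resistant cells, 72 h, 37 degrees C; viability by CellTiter-Glo. Fitted qHTS curves give the values.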
# HT1080-NT tox: kills 2HG-producing HT-1080-NT fibrosarcoma cells | HT-1080-NT fibrosarcoma viability, CellTiter-Glo ATP luminescence, 48 h | Potency, µM (top dose mostly 46.1 µM), for inactives: at the highest dose activity, negative = less viability, usual class: cytotoxic | 360,000 tested, 1.6% active | AID 686970;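 further: NT is the 2HG producing partner of a matched IDH1 knockdown line; 0% = DMSO-treated cells and -100% = media-only wells without cells; nearly all actives have a fitted effect of over 55% in size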
#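 Toxicity toward the 2HG-producing NT line was scored as %Activity, normalised to DMSO and no-cell wells, from CellTiter-Glo luminescence after 48 hours' treatment.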
# Numbers without * were called inactive; i = inactive; ? = inconclusive; / = no result given; [ ] = remark or other dose. The call rests on the fitted dose curve; in most records, active means well fitted curve in the direction sought with a large enough effect; inconclusive means small, poorly fitted or top-dose-only effect, or another doubt; inactive means no such curve, though single readings can be large; an effect the other way counts as inactive or inconclusive. Unless noted, on the % scale 0 is the no-effect control and ±100 the full control effect; potency means the concentration at half of the fitted maximal effect.
SMILES,TDP1 cell CPT,HT1080 IDH1KD tx,KB-3-1 tox,TDP1 cell noCPT,KB-V1 MDR tox,HT1080-NT tox
COc1ccc(NC(=O)C#Cc2ccccc2)cc1OC,6.5µM*,18µM*,18µM*,?,?,?
CC(C)(C)C#CCn1c(/C=[N+](\[O-])C2CCCCC2)nc2ccccc21,12µM*,-6%,i,18µM*,i,0%
COc1cccc(-c2cc(=O)c3cc(NC(=O)c4ccc(N(C)C)cc4)ccc3[nH]2)c1,0.92µM*,0.73µM*,i,1µM*,i,1.3µM*
CCOC(=O)[C@]12CCC=C1N(Cc1ccco1)C(=O)[C@H](CC(=O)NCC1CCCCC1)C2,?,5%,i,?,i,0%
O=C(Cc1ccc(Br)cc1)NC1CCCc2ccccc21 (configuration not stated),?,-24%,i,?,i,-5%
CN(c1ccc(C(=O)Nc2cccnc2)cc1)S(=O)(=O)c1ccc(Cl)cc1,?,-10%,i,?,?,-1%
COc1ccc(-c2oc3cccnc3c2C#CCO)cc1,?,10%,i,?,i,10%
Cc1cccc(N2C(=O)c3cccc4c(N5CCCCC5)c([N+](=O)[O-])cc(c34)C2=O)c1C,?,-5%,i,?,?,-4%
N/C(=C\C(=O)c1cc(Cl)ccc1O)C(Cl)(Cl)Cl,3.7µM*,13µM*,?,3.3µM*,7.3µM*,8.2µM*
Cc1cccc(-c2nc3ccccc3n2Cc2ccccc2)c1,?,/,i,5.2µM*,i,/
O=C(CSc1nnnn1-c1ccc(F)cc1)c1ccc(O)c(O)c1,18µM*,-30%,i,?,i,-5%
COC(=O)c1ccc(C(=O)OC)c(NC(=O)c2cnn3c(C(F)F)cc(-c4ccccc4)nc23)c1,-9%,/,i,?,i,/
O=C(NNC(=O)c1cnccn1)c1ccc(Cl)c(Cl)c1,7.3µM*,?,?,3.7µM*,i,?
CCOC(=O)c1c(NC(=O)CC2SC(N)=NC2=O)sc(C)c1C (configuration not stated),23µM*,-6%,i,-40%,i,1%
O=C(NCc1nnc(SCc2ccc(F)cc2)n1-c1ccccc1)C12CC3CC(CC(C3)C1)C2,16µM*,-20%,?,5.8µM*,13µM*,-26%
COc1ccc2c(c1)c1c(c(=O)n(-c3cccc(C)c3)c(=O)n1CC(=O)N1CCCC1)n2C,?,/,i,?,i,/
COc1ccc(C=NN=C2c3ccccc3-c3ccccc32)cc1OC,?,3%,i,23µM*,?,14%
CC1=CC(C)(C)N2C(=O)C(=O)c3cc(OC(=O)c4ccco4)cc1c32,0.65µM*,16µM*,?,1.2µM*,?,2.3µM*
CCC1CCCCN1CCCNC(=O)c1cc2c(=O)n(CC)c3ccccc3c2s1 (configuration not stated),?,/,?,?,i,/
CCc1nc2ccc(C(=O)Nc3ccc4c(c3)OCC(=O)N4)cn2c1N(C)C(=O)Cc1ccccc1,-15%,1%,i,-25%,i,7%
C(=N\Nc1nc2ccccc2[nH]1)/c1ccc2ncccc2c1,?,0.73µM*,1µM*,0.82µM*,?,0.65µM*
COc1ccc(CNC(=O)c2[nH]c(C(F)(F)F)nc2-c2ccccc2)cc1OC,-29%,7%,i,-17%,?,-1%
CC(=Nc1ccccc1)C1=C(O)C(CC(C)C)NC1=O (configuration not stated),-12%,11%,i,-3%,23µM*,12%
CCNc1ncc2nc(-c3ccccc3)c(=O)n(-c3ccc(OC)cc3)c2n1,7.3µM*,/,/,0.52µM*,/,/
O=C(Nc1cccnc1)c1ccc([N+](=O)[O-])o1,9.2µM*,?,?,15µM*,?,?
SMILES,TDP1 cell CPT,HT1080 IDH1KD tx,KB-3-1 tox,TDP1 cell noCPT,KB-V1 MDR tox,HT1080-NT tox
CCC(Sc1nc2c(sc3ccccc32)c(=O)n1CCc1ccccc1)C(=O)N(CC)CC (configuration not stated),-26%,/,i,?,i,/
Cc1cc(C(=O)COc2ccccc2C(N)=O)c(C)n1C,-7%,4%,i,?,?,5%
COc1ccc(C2=NOC(C(=O)NCc3ccc(F)cc3)C2)cc1OC (configuration not stated),5.8µM*,1.1µM*,i,5.8µM*,0.52µM*,1.3µM*
CC(C)Cc1cc(C(=O)N2CCC(N3CCC(C(=O)NC4CC4)CC3)CC2)n[nH]1,20%,-10%,i,-16%,i,10%
Nc1ncncc1-c1ccccc1Cl,3%,3%,i,?,i,8%
O=C(Nc1ccc(Cl)c(-c2nc3ccccc3[nH]2)c1)c1ccc2c(c1)OCO2,?,-24%,?,23µM*,i,-17%
Cc1ccc(CNC(=O)Cn2ncc3c(C)n(Cc4ccc(Cl)cc4)c(C)c3c2=O)cc1,?,/,i,?,i,/
Cc1ccc(S(=O)(=O)N2C[C@@H]3[C@H]4CC[C@H](C4)[C@@H]3[C@@H](C)[C@H]2c2ccco2)cc1,15µM*,-19%,i,15µM*,i,-11%
Cc1ccc(OCc2nnc(NC(=O)c3ccco3)s2)cc1,-15%,13%,i,-13%,i,11%
C[C@]12c3[nH]c4ccc(Cl)cc4c3CCN1C(=O)[C@@H](CC(=O)NCC13CC4CC(CC(C4)C1)C3)C[C@@H]2C(=O)N1CCCCC1,16µM*,8%,i,16µM*,i,4%
COc1ccc2cc(C3CC(c4ccco4)=NN3S(C)(=O)=O)c(Cl)nc2c1 (configuration not stated),?,-15%,i,?,i,-1%
CC1(C)CC(=O)C=C(c2ccc(COC(=O)/C=C/c3ccccc3)cc2)C1=O,?,-22%,i,21µM*,i,-30%
Cc1cccc(NC(=O)CSCC(=O)Nc2cc(Cl)ccc2N2CCOCC2)c1,?,-3%,i,?,i,-4%
Nc1ccc2nc(SCC(=O)Nc3ccc(N4CCOCC4)c(Cl)c3)sc2c1,?,-25%,?,23µM*,?,?
CCOc1ccc(-c2cccc(NC(=O)c3ccc(Br)o3)c2)nn1,-24%,0%,i,?,i,-13%
